Source: PubChem (National Center for Advancing Translational Sciences (NCATS))
Pol eta inh: qHTS for Inhibitors of Polymerase Eta; 390,000 tested, 1.2% active; Potency, µM (top dose mostly 114 µM), for inactives: top-dose activity change, negative = inhibition, actives largely listed as inhibitors; DNA polymerase eta (Homo sapiens), Q9Y253; recombinant Pol eta, fluorescent DNA replication assay; further: on the % scale 0 is the no-effect control and ±100 the full control effect
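Pol eta (10 nM) was preincubated with compounds for 15 min at room temperature, after which fluorescent replication substrate (50 nM final) was added to start the reaction. Fluorescence was read kinetically at 0 and 10 min.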
Pol kappa inh: qHTS for Inhibitors of Polymerase Kappa | DNA polymerase kappa (Homo sapiens), Q9UBT6 | purified Pol kappa, fluorescent DNA synthesis assay, 10 min | Potency, µM (series often up to 107 µM), inactives show top-dose activity, negative = inhibition, hits mostly inhibitors | 400,000 tested, 0.53% active; further: on the % scale 0 is the no-effect control and ±100 the full control effect
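50 nM final substrate added after 15 min RT preincubation of 10 nM Pol kappa with compound; fluorescence read at 0 and 10 min.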
FEN1 inh-1: qHTS Assay for the Inhibitors of Human Flap endonuclease 1 (FEN1); Recombinant FEN1 flap cleavage, fluorescence, 15 min; Potency, µM (top dose mostly 114 µM), without a hit: at the highest dose activity change, negative = inhibition, actives largely listed as inhibitors; 390,000 tested, 0.35% active; further: on the % scale 0 is the no-effect control and ±100 the full control effect; nearly all actives have a fitted effect of over 65% in size
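Nuclease activity of 10 nM FEN1 was measured after 15 min of room-temperature exposure to titrated compounds, by adding 50 nM flap substrate and reading plates at 0 and 15 min.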
WRN inhibitor: qHTS for Inhibitors of WRN Helicase | AID 651768, 2012 | WRN helicase unwinding, fluorescent forked duplex, kinetic | Bifunctional 3'-5' exonuclease/ATP-dependent helicase WRN (Homo sapiens), Q14191 | 360,000 tested, 0.46% active | Potency, µM (series often up to 114 µM), without a hit: at the highest dose activity change, negative = inhibition, most hits filed as inhibitors; further: on the % scale 0 is the no-effect control and ±100 the full control effect; nearly all actives have a fitted effect of over 55% in size
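Kinetic red-fluorescence monitoring (525/598 nm) tracks WRN helicase activity after 100 nM fluorophore-quencher forked duplex and 2 mM ATP are added to 20 nM enzyme pretreated 15 min at room temperature with compound.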
Pol beta inh: qHTS Assay for Inhibitors of DNA Polymerase Beta. Potency, µM (top dose mostly 114 µM), for the others: at the top dose activity change, negative = inhibition, usual class: inhibitors. P06746. 340,000 tested, 1.3% active. Pol beta primer extension/strand displacement, fluorescence kinetic. AID 485314, 2010; further: on the % scale 0 is the no-effect control and ±100 the full control effect
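10 nM enzyme + cpd, 15 min RT; start with substrate 50 nM final; read 0 min and after 10 min RT. Corrected, normalized data; 4-parameter Hill curve fit.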
Pol iota inh: qHTS for Inhibitors of Polymerase Iota; Pol iota fluorescent replication assay, 10 min; Potency, µM (doses to about 115 µM), for inactives: at the top dose activity, negative = inhibition, hits mostly inhibitors; 390,000 tested, 1% active
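Fluorescent replication assay read twice, at 0 min and 10 min after adding 50 nM (final) substrate. Enzyme (10 nM) and compounds were first incubated 15 min at room temperature; enzyme-free buffer wells were negative controls.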
FEN1 inh-2: qHTS Assay for the Inhibitors of FEN1: Confirmatory Assay for Cherry-picked Compounds. shares compounds with FEN1 inh-1. FEN1 flap cleavage, TAMRA/BHQ2 fluorogenic DNA substrate. Potency, µM, hits mostly inhibitors. 880 tested, 79% active. AID 720498, 2013; further: nearly all actives have a fitted effect of over 60% in size
The depositor's hits bear a star; ? = inconclusive; · = not tested or not shown; [ ] = remark or other dose. Rows were chosen to be rich in hits. Some 2.4% of all compounds tested hit in one or more screens of this group. The call rests on the fitted dose curve; in most records, active means well fitted curve in the direction sought with a large enough effect; inconclusive means small, poorly fitted or top-dose-only effect, or another doubt; inactive means no such curve, though single readings can be large; an effect the other way counts as inactive or inconclusive. Potency means the concentration at half of the fitted maximal effect.

SMILES	Pol eta inh	Pol kappa inh	FEN1 inh-1	WRN inhibitor	Pol beta inh	Pol iota inh	FEN1 inh-2
CCOc1ccc(Br)cc1C1=NN(C(C)=O)C(c2ccc([N+](=O)[O-])s2)O1 (stereo unspecified)	50µM*	-47%	?	6%[11.6 µM]	18µM*	50µM*	6.7*
CC1=NC(Nc2nc(C)c3ccccc3n2)=NC(C)(C)C1	-18%	11%	40µM*	43%[57.1 µM]	0%	22%	48*
COc1cccc(CNCCSc2nnnn2C)c1OCc1ccc(Cl)cc1	-15%	-4%	10%	·	7%	1%	·
O=C1CCCc2[nH]c(=O)c(C(=O)NCc3ccccc3)cc21	·	-5%	-14%	·	·	7%	·
C[C@@H]1C(=O)N(S(=O)(=O)c2ccccc2[N+](=O)[O-])[C@H]1c1ccc(-c2ccccc2)cc1	·	-4%	0%	·	·	-29%	·
O=C(O)/C=C1\NC(=O)c2ccccc21	4%	-10%	-6%	2%	13%	-4%	·
Cc1cccc(N/N=C/c2ccc(O)c(O)c2O)c1	?	?	25µM*	-9%[11.6 µM]	10µM*	?	?
CC1(C)C(=O)Nc2ccccc2N1C(=O)COC(=O)c1ccc([N+](=O)[O-])o1	?	-29%	20µM*	-29%	·	-11%	19*
O=C(COc1ccccc1-c1ccccc1)NCc1ccco1	-13%	-16%	-14%	-4%	7%	67%	·
CC1CCCC(NC(=O)COC(=O)c2ccc([N+](=O)[O-])s2)C1C (stereo unspecified)	?	-19%	-24%	-8%	·	89µM*	6*
COc1ccc(-n2c(C)cc(/C=C3\SC(=S)NC3=O)c2C)cc1	?	-17%	-8%	-9%	-3%	-28%	·
O=C(C[n+]1ccccc1Br)c1ccc(-c2ccccc2)cc1	·	-9%	-13%	·	·	?	·
CN1CCN(c2ncc3nc(-c4ccccc4)c(=O)n(CCC#N)c3n2)CC1	·	5%[60.1 µM]	·	·	·	·	·
NCCNc1ncnc2ccc(-c3ccc4c(c3)OCO4)cc12	·	·	·	·	·	·	27*
COc1ccc(OC)c(Nc2nc(NCCCN(C)C)nc(N)c2[N+](=O)[O-])c1	50µM*	?	13µM*	35µM*	35µM*	32µM*	48*
COc1cc(-c2ccno2)ccc1S(=O)(=O)N1CCN(c2cccc(Cl)c2)CC1	-10%	-14%[60.1 µM]	11%	·	-1%	12%	·
C=CCN1CC[C@@H](O)C(=C)S1(=O)=O	·	6%	16%	·	·	30%	·
Cc1c(Cl)cnc(NC(=O)COC(=O)C2CC2)c1Cl	?	-24%	10%	4%[11.6 µM]	·	-14%	·
O=C(NNC(=O)c1cccnc1)NC1CCCCC1	-2%	-3%	-2%	3%	0%	-1%	·
Cc1c2cnn(CC(=O)NCc3ccc(F)cc3)c(=O)c2c(C)n1Cc1cccc(Cl)c1	-21%	-10%	-7%	·	?	?	·
COc1ccc(-c2ccc3ncnc(NCCc4cnc[nH]4)c3c2)cc1OC	·	·	·	·	·	·	30*
O=C(CSc1ccsc1[N+](=O)[O-])NCc1ccccc1	79µM*	-25%	-1%	1%[11.6 µM]	?	?	?
COc1cc2[nH]c3c(N4CCN(c5ccccn5)CC4)ncnc3c2cc1OC	?	-26%	28µM*	?	-8%	?	24*
CN(C)S(=O)(=O)c1cccc(NC(=O)COC(=O)c2ccc([N+](=O)[O-])o2)c1	?	-17%	50µM*	-5%[57.1 µM]	-16%	10%	19*
CC(=O)N(c1ccc2oc(=O)sc2c1)S(=O)(=O)c1cccs1	-6%	5%	-3%	-15%	28%	?	·
SMILES	Pol eta inh	Pol kappa inh	FEN1 inh-1	WRN inhibitor	Pol beta inh	Pol iota inh	FEN1 inh-2
Cc1cc(C)cc(NC(=O)Cn2c(=O)oc3cc(S(=O)(=O)N4CCCC4)ccc32)c1	·	1%	-4%	·	?	-29%	·
COc1ccc(OC)c(/C(O)=C/C(=O)C(=O)Nc2cc(C)cc(C)c2)c1	-4%	-11%	?	-10%	2%	?	43*
CC(=O)c1ccc(OCc2cn(CC(=O)c3ccc(O)cc3)nn2)c(C)c1	-15%	·	·	1%	·	·	·
COc1ccccc1N1CCN(C(=O)C2CCN(S(=O)(=O)c3cccs3)CC2)CC1	-9%	-10%	-10%	·	4%	59%	·
O=C(Nc1cccnc1)c1cccc(S(=O)(=O)N2CCCCC2)c1	-22%	-1%	-6%	-12%	4%	64%	·
Cc1ccc(C=Nc2ccccc2C(N)=O)o1	-18%	4%	40%	-16%	40%	-2%	·
CC(OC(=O)c1ccc([N+](=O)[O-])s1)C(=O)NC1CCCCC1C (stereo unspecified)	-18%	-21%	-20%	2%[11.6 µM]	·	?	12*
O=C(c1cc(COc2ccc3ncccc3c2)on1)N1CCCC1	-2%	-19%	-2%	3%	4%	14%	·
O=C(Nc1ccccc1Cl)N1CCC2(CC1)Oc1ccccc1C(=O)N2Cc1ccc(F)cc1	-22%	-16%	-3%	·	1%	20%	·
Oc1ccc(Nc2nc(N3CCCC3)c3ccccc3n2)cc1	-4%	?	50µM*	?	45µM*	?	34*
CCOc1ccc2nc(NC3=NC(c4ccc(OC)cc4)CC(=O)N3)nc(C)c2c1 (stereo unspecified)	-24%	-12%	79µM*	50µM*	33%	14%	76*
CCOc1ccc2nc(NC3=NC(C)(C)C=C(C)N3)nc(C)c2c1	-6%	7%	40µM*	86%	27%	13%	17*
O=C(CSc1nc2[nH]ncc2c(=O)[nH]1)Nc1cccc(Cl)c1	-15%	6%	-1%	-7%	·	-8%	·
CC(=O)Nc1sc2c(c1-c1nc3ccccc3o1)CCN(C(C)C)C2	·	·	·	·	·	·	30*
